# Measurements as given in PubChem BioAssay (NCI).
# The panel holds about 79,000 compounds, 15% with a hit somewhere; the sample as a whole holds those more often. Unmarked numbers belong to inactive results. Activity calls are given as the source filed them. No stated cut-off is given here; in the data, active means growth inhibition above about 70%; inactive means the rest.
# Columns and labels:
# [1] = NCI Yeast Anticancer Drug Screen. Data for the rad50 strain (AID 155);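 further: 0% = growth of vehicle-only cultures of the same strain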; details: S. cerevisiae rad50 strain growth inhibition, active compounds read high
# In short: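 A DNA repair-deficient yeast mutant serves as the test organism; compound-induced growth inhibition is calculated against vehicle-treated cells.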
# [2] = NCI Yeast Anticancer Drug Screen. Data for the mec2-1 strain (AID 157); details: S. cerevisiae mec2-1 strain, active compounds read high
# In short: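 Yeast mec2-1 mutant treated with compound. Readout: growth inhibition vs vehicle controls.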
# [3] = NCI Yeast Anticancer Drug Screen. Data for the sgs1 mgt1 strain (AID 161);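 further: 0% = growth of cultures given vehicle only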; details: S. cerevisiae sgs1 mgt1 strain, active compounds read high
# In short: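 Genetically altered yeast, compound exposure, growth inhibition relative to vehicle.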
# [4] = NCI Yeast Anticancer Drug Screen. Data for the cln2 rad14 strain (AID 165);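 further: 0% = growth equal to vehicle treated cultures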; details: S. cerevisiae cln2 rad14 strain, active compounds read high
# In short: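 cln2 rad14 yeast strain; compound exposure; growth inhibition read vs vehicle controls.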
# [5] = NCI Yeast Anticancer Drug Screen. Data for the bub3 strain (AID 167); details: S. cerevisiae bub3 mutant strain, active compounds read high
# In short: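 Inhibition values come from growth of compound-treated mutant yeast normalised to vehicle-treated controls.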
# [6] = NCI Yeast Anticancer Drug Screen. Data for the mlh1 rad18 strain (AID 175); details: S. cerevisiae mlh1 rad18 strain growth inhibition, active compounds read high
# In short: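 Yeast w/ defined DNA-repair lesions; compound exposure; growth vs vehicle controls → % inhibition.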
# [7] = at 5.0 µM (retest, dose inferred, filed as 0.5)
# [8] = at 50.0 µM (retest, dose inferred, filed as 5.0)
SMILES,"growth inhibition [1, 7]","growth inhibition [1, 8]",growth inhibition ([1]; at 50.0 µM),"growth inhibition [2, 7]","growth inhibition [2, 8]",growth inhibition ([2]; at 50.0 µM),"growth inhibition [3, 7]","growth inhibition [3, 8]",growth inhibition ([3]; at 50.0 µM),"growth inhibition [4, 7]","growth inhibition [4, 8]",growth inhibition ([4]; at 50.0 µM),"growth inhibition [5, 7]","growth inhibition [5, 8]",growth inhibition ([5]; at 50.0 µM),"growth inhibition [6, 7]","growth inhibition [6, 8]",growth inhibition ([6]; at 50.0 µM)
c1ccc2c(c1)CCc1[nH]c3c(c1-2)-c1ccccc1CC3,24%,94% (active),87.5% (active),16%,96% (active),91.2% (active),21%,94% (active),90.4% (active),62%,95% (active),88.4% (active),69%,94% (active),89.8% (active),31%,91% (active),86.3% (active)
Oc1c(Cl)cc(Cl)cc1C=Nc1cc(C(F)(F)F)ccc1Cl,76% (active),100% (active),91.8% (active),50%,99% (active),74.4% (active),46%,100% (active),91.7% (active),8%,76% (active),55.1%,5%,50%,77.4% (active),50%,99% (active),85.9% (active)
CCc1cc(-c2ccco2)c(C#N)c(=S)n1C1OC(COC(C)=O)C(OC(C)=O)C(OC(C)=O)C1OC(C)=O (centres undefined),-2%,-6%,3.05%,-15%,-7%,8.2%,-1%,6%,-19.4%,4%,22%,8.6%,7%,21%,-0.25%,-14%,5%,34.1%
O=C(CC[P+](c1ccccc1)(c1ccccc1)c1ccccc1)c1ccccc1,10%,78% (active),94.8% (active),6%,92% (active),94.8% (active),4%,74% (active),86.2% (active),-3%,71% (active),95.6% (active),7%,79% (active),94.8% (active),3%,84% (active),93.1% (active)
CC(C)(C)c1ccc(-c2nnc(SCc3ccc(Cl)cc3)n2-c2cccc(C(F)(F)F)c2)cc1,-14%,-34%,52.6%,-20%,-26%,5.9%,-13%,-30%,-3.2%,9%,-14%,-20.9%,7%,-9%,14.4%,-28%,-29%,-19.6%
CCCCCCSc1nn(CCC#N)c(=O)[nH]c1=O,-1%,-36%,96% (active),5%,36%,93.5% (active),1%,40%,91.5% (active),13%,10%,78.5% (active),24%,-6%,74.8% (active),3%,21%,96.7% (active)
CCN(CC)C(=S)N/N=C(/c1ccccc1)c1ccccn1,42%,96% (active),70.7% (active),92% (active),97% (active),76.9% (active),44%,97% (active),81.8% (active),80% (active),95% (active),81.8% (active),95% (active),96% (active),85.2% (active),96% (active),97% (active),83.1% (active)
FC(F)(F)c1ccc(-c2ccc(OCCN3CCCC3)cc2)cc1,30%,50%,98.6% (active),13%,50%,99.5% (active),25%,88% (active),99.4% (active),28%,40%,99.1% (active),26%,62%,99.4% (active),29%,68%,99.3% (active)
C/C=C(/CCC1NCCC2c3ccccc3NC12)[Si](C)(C)C (centres undefined),1%,8%,10.2%,-5%,8%,7.15%,-2%,37%,59.6%,-5%,0%,0.15%,-3%,15%,5.6%,-4%,37%,44.5%
Cc1cc(C)c(Cc2cc(C(C)(C)C)cc(C)c2O)cc1Cc1cc(C(C)(C)C)cc(C)c1O,-2%,10%,51.4%,-5%,24%,49.4%,2%,27%,63.6%,-16%,19%,69.3%,-4%,26%,49.9%,2%,33%,71% (active)
CCCCCCC(=O)CCCCCC/C=C\CC1OC(=O)C(N)(CO)C1O (centres undefined),34%,98% (active),91.5% (active),45%,99% (active),93.5% (active),43%,98% (active),93.2% (active),55%,98% (active),90% (active),80% (active),98% (active),91% (active),58%,98% (active),91.5% (active)
O=S(=O)(Nc1ccccc1)c1ccccc1C=C(c1ccccc1)c1ccccc1,37%,75% (active),85.1% (active),35%,90% (active),86% (active),46%,90% (active),86.5% (active),13%,84% (active),80.3% (active),43%,82% (active),80.3% (active),81% (active),84% (active),85.8% (active)
CNC(=O)NN(C)C=O,0%,2%,-12.1%,4%,2%,45.5%,2%,1%,-7.95%,-2%,-4%,12.1%,-2%,-5%,-4.35%,-4%,-3%,-4.55%
CCCCCN(CCCCC)CC(C)(C)C(O)c1ccc(OC)c2ccccc12 (centres undefined),-2%,42%,51.9%,-4%,18%,47.6%,1%,81% (active),52.5%,-4%,27%,86.9% (active),0%,64%,33.2%,-2%,57%,77.3% (active)
Cc1ccc(C(=O)N2CCN(C(=O)c3ccc(C)cc3)c3ccccc32)cc1,-14%,6%,42.5%,-13%,-19%,33.7%,-10%,30%,40.8%,-7%,14%,36.6%,-3%,43%,75.8% (active),-26%,14%,18.9%
Nc1cc(Cl)c(I)cc1Cl,7%,98% (active),74.5% (active),-15%,99% (active),15.8%,-1%,100% (active),50.1%,-7%,97% (active),32.3%,-8%,99% (active),69.2%,34%,99% (active),86.8% (active)
Cn1c(=S)c2[nH]c(=S)[nH]c2n(C)c1=O,85% (active),91% (active),97.2% (active),91% (active),92% (active),96.7% (active),94% (active),96% (active),96.7% (active),78% (active),47%,80.3% (active),91% (active),89% (active),96.7% (active),92% (active),93% (active),97.2% (active)
CC(=O)OC1COC(n2nnc(C#N)c2C#N)C(OC(C)=O)C1OC(C)=O (centres undefined),4%,9%,93.7% (active),-7%,2%,82.4% (active),1%,4%,94.7% (active),3%,4%,83% (active),1%,4%,89.3% (active),0%,27%,91.8% (active)
